# Bioassay records (PubChem BioAssay)
# NadD inh: inhibitors of Staphylococcus aureus NadD | purified NadD enzyme, colorimetric absorbance read-out | inhibition, % at 20 µM | actives 0.78% (n = 360,000) | AID 602399; in the data active means inhibition above about 26%
# Calb FLC: C. albicans growth modulation with fluconazole | C. albicans CaCi-2 (fluconazole-resistant clinical isolate) + fluconazole, Alamar Blue growth, 48 h | growth inhibition, % (concentration not given with the values) | actives 0.57% (n = 300,000) | AID 1979;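 active means growth inhibition above about 58% in most replicates, limit read from the data, passing the limit was not always enough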;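 further: all wells also contain fluconazole at 8 µg/ml as a sub-toxic cotreatment; 0% = median of DMSO wells and 100% = median of geldanamycin control wells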
# Mot1-301 SUMO: blocks SUMOylation pathway, rescuing yeast Mot1-301 growth. S. cerevisiae Mot1-301 growth rescue, ATP luminescence, 38.5C; percent above DMSO median, 100 means doubled. growth rescue, % at 18.8 µM. actives 1% (n = 320,000). AID 2716;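 active means every valid replicate shows activation above 250% relative to neutral control wells; inactive means the rest, any valid replicate at or below 250%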;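 further: OY570 slx delta 5 strain wells were the positive control but not used for scaling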
# ATG4B inh: inhibitors of human ATG4B cysteine protease; inhibition, % at 8.33 µM; actives 0.51% (n = 340,000); AID 504462; ATG4B cleavage of LC3-PLA2, NBD-HPC fluorescence, 1 h; Q9Y4P1; in the data active means inhibition above about 40%
# FAS TE block: FAS thioesterase (human) inhibition; recombinant FAS-TE, OMFH fluorogenic substrate, fluorescence endpoint; inhibition, % at 15 µM; actives 0.67% (n = 360,000);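 active means compounds whose normalised, plate-corrected inhibition of enzyme fluorescence in the single-dose primary screen is 50% or more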;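 further: 0% = DMSO with enzyme and 100% = substrate without enzyme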
# FAS-TE inh conf: FAS thioesterase (human) inhibition, confirmation | inhibition, % at 15 µM | AID 624325 | shares compounds with FAS TE block | recombinant FAS-TE, OMFH fluorogenic substrate, fluorescence | actives 45% (n = 2,300);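 active means compounds inhibiting the enzyme by at least 50% at 15 µM in any one of the replicates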;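 further: 0% = enzyme with DMSO only and 100% = wells lacking enzyme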
# NadD inh conf: confirmation of Staphylococcus aureus NadD inhibitors; shares compounds with NadD inh; purified S. aureus NadD, colorimetric enzyme assay; inhibition, % at 20 µM; actives 13% (n = 2,000); AID 624309; in the data active means inhibition mostly above about 42%, no sharp cut-off; inactive means mostly below about 42%
# * = called active by the depositor; i = inactive; · = not tested or not shown. An excerpt weighted towards active compounds, which were near 3.1% of everything screened.
SMILES,NadD inh,Calb FLC,Mot1-301 SUMO,ATG4B inh,FAS TE block,NadD inh conf,others
Cc1ccc(NC(=O)CN(C)Cc2nc3c(Br)cc(Br)cc3c(=O)[nH]2)cc1,28.7*,20.3,-7.1,-6.3,24.0,-1.1,
CC1(C)CC(=O)C(C=NCC2CCN(C(=O)Cc3ccccc3)CC2)=C(O)C1,35.9*,-11.9,-7.4,9.7,-3.7,3.9,
Cc1ccc2nc(Cl)c(/C=N/Nc3nc(C)cc(C)n3)c(=O)n2c1,-5.1,-0.7,·,-2.4,-9.9,·,
Oc1ccc(C[C@H]2CNC(=S)N2CC2CCCN2C[C@H](Cc2ccccc2)N2C[C@H](Cc3ccc(O)cc3)N(CC3CCCCC3)C2=S)cc1 (stereo not given in full),53.4*,·,·,·,-82.0,19.5,
CCCSc1cc(NCCOC(C)=O)c([N+](=O)[O-])c2nonc12,-0.9,-23.7,-2.8,-10.1,13.6,·,
O=[N+]([O-])c1c(NCCO)cc(N2CCCCCC2)c2nonc12,-0.6,6.1,-14.9,-8.0,0.3,·,
CC1Cc2ccccc2N1Cc1cc(=O)n2ccsc2n1 (stereo not given),27.6*,·,153.1,-3.8,-2.2,10.7,
O=C(Nc1ccc(N2CCOCC2)cc1N1CCOCC1)c1ccc(F)cc1,5.0,·,9.3,3.0,-2.2,·,
C[C@H](NC(=O)C1CCN(S(=O)(=O)c2ccccc2)CC1)C(=O)NCc1cccc(Cl)c1,-3.2,-11.9,5.8,-4.6,6.4,·,
CC(C)C[C@@H](CN)NC(=O)c1nc[nH]c1C(=O)N[C@@H](C)C(=O)CNC[C@H](CC(C)C)NC(=O)c1nc[nH]c1C(=O)N[C@@H](Cc1ccccc1)C(=O)O,31.9*,·,·,-1.1,-10.5,45.7,
COc1ccc(-c2[nH]ncc2CNCc2cc(C)n(C)n2)c(F)c1,-1.3,-7.4,12.6,-2.2,-5.2,·,
Cc1ccc(N(CC(O)CN2CCOCC2)S(=O)(=O)c2ccc([N+](=O)[O-])cc2)cc1 (stereo not given),-10.2,-0.7,-23.4,-2.2,13.2,·,
O=C(N/N=C/c1ccco1)c1cccc(N2Cc3ccccc3C2)c1,34.8*,4.8,-10.8,4.7,1.6,46.6,
CCOc1ccc(C(=O)CCC(=O)N2CCN(S(=O)(=O)c3cccc(F)c3)CC2)cc1,0.6,·,-13.7,5.3,10.4,·,
CCOc1ccccc1OCCCC(=O)NCCc1ccc(S(N)(=O)=O)cc1,4.3,7.1,-8.6,-2.5,-5.7,·,
Fc1cccc(NC(=S)NCc2ccc(Cl)cc2)c1,-5.8,-1.3,139.8,1.6,6.7,·,
Cc1cc(C)n2c(Nc3ccc4c(c3)OCCO4)c(CC(C)C)nc2n1,8.8,·,·,·,-3.2,·,
CN(C)S(=O)(=O)c1ccc(N2CCCC2)c(C(=O)NCC(=O)Nc2ccc(F)c(F)c2)c1,-0.1,·,-27.3,-9.4,33.0,·,
COc1cccc(-c2nnc(NC(=O)c3ccc(S(=O)(=O)N4CCOCC4)cc3)o2)c1,18.5,-5.7,0.0,-4.0,-5.0,·,
CC1CC2=C(NC(=S)NC2c2ccccc2F)/C(=C/c2ccccc2F)C1 (stereo not given),32.4*,-5.8,-7.8,0.1,-31.6,23.0,
COc1ccc(-c2cccc(C3CC=CC4C3C(=O)N(Cc3ccccc3)C4c3ccc(OC)c(Cl)c3)c2)cc1 (stereo not given),18.8,3.4,284.3,7.2,29.7,·,
Fc1cc(NC(=S)NCc2ccc(CNC(=S)Nc3ccc(Cl)c(F)c3)cc2)ccc1Cl,35.6*,-3.5,-8.5,-6.4,6.4,39.2,
O=C1NC[C@H](c2ccccc2)N(CC2CCCCC2)C1=O,-2.9,2.7,-11.8,-13.5,-9.0,·,
CCOc1ccc(CCN2C(=O)C(=O)N([C@@H](Cc3ccc(O)cc3)CN3CCC[C@H]3CN3C(=O)C(=O)NC[C@@H]3Cc3ccccc3)C[C@@H]2Cc2ccc(O)cc2)cc1,30.3*,·,·,·,3.6,31.8,
NC(=O)[C@H]1CC2(CC(c3cccc(NC(=O)COc4ccc(Cl)cc4)c3)=NO2)CN1C(=O)c1ccccc1C(=O)c1ccccc1 (stereo not given in full),31.4*,13.9,3.7,14.4,5.2,39.8,
SMILES,NadD inh,Calb FLC,Mot1-301 SUMO,ATG4B inh,FAS TE block,NadD inh conf,others
O=C(/C=C/c1ccco1)NC(=S)Nc1cccc(-c2nc3ccccc3o2)c1,30.7*,2.9,-21.7,11.0,18.2,-4.9,
Cc1ccc(-n2nnnc2CNC(=O)c2ccc(Br)o2)cc1C,11.3,5.1,-5.7,10.5,-5.9,·,
O=C(CC1OC(=O)c2ccccc21)Nc1cc(Cl)ccc1N1CCCC1 (stereo not given),31.8*,-4.6,-16.8,3.8,3.9,11.5,
COc1cc(/C=C/C(=O)c2ccc(NS(=O)(=O)c3ccc(C)cc3)cc2)cc(OC)c1O,32.0*,0.8,4.1,-20.7,-1.6,45.7,
O=C(COc1cccc(Cl)c1)Nc1nc(-c2ccc(S(=O)(=O)N3CCOCC3)cc2)cs1,31.6*,7.8,·,-22.8,66.3*,6.9,FAS-TE inh conf=22.9*
CCOC(=O)C1CCCN(C(=O)CN2C(=O)c3ccccc3S2(=O)=O)C1 (stereo not given),-2.1,·,5.7,0.0,-6.9,·,
O=C(NC(=S)Nc1nc(-c2cccc([N+](=O)[O-])c2)cs1)c1cc(Cl)ccc1Cl,30.4*,-10.0,7.2,6.6,21.0,7.8,
CCN(CC)CCN(C(=O)c1ccc2ccccc2c1)c1nc2cc3c(cc2s1)OCO3,-3.3,-2.6,-11.9,8.8,28.2,·,
CCN(CC(=O)NCCc1ccc(S(N)(=O)=O)cc1)Cc1ccccc1,-0.8,-10.1,18.7,2.5,-8.0,·,
CCNC(=S)NCc1ccc(F)cc1,1.8,1.8,8.8,5.1,-15.2,·,
O=C(CSc1ccc([N+](=O)[O-])cn1)Nc1ccccc1N1CCOCC1,-4.7,2.2,-3.7,0.9,22.0,·,
COC(=O)c1ccccc1-n1cccc1C(=O)NP(=O)(N1CCOCC1)N1CCOCC1,-5.5,-12.5,8.8,-5.3,-5.0,·,
Cc1ccc(NC(=O)CN2C(=O)S/C(=C/c3ccc(O)c([N+](=O)[O-])c3)C2=O)cc1C,34.8*,·,·,29.2,7.3,33.8,
COc1cc(F)ccc1-c1cc(C(=O)NCc2cccc(Cl)c2)[nH]n1,-3.0,·,·,·,16.2,·,
Cn1c(CNC(=O)c2ccco2)nnc1SCC(=O)N1CCN(c2ccccc2F)CC1,-0.8,15.9,5.1,-3.5,-4.8,·,
Cc1ccc(-c2csc(NC(=O)CSc3nnc4c(n3)[nH]c3ccccc34)n2)cc1,58.4*,·,0.8,4.7,16.0,17.6,
COc1cccc(-c2ccc(NC(=O)C3CCCN(Cc4nccn4C)C3)cc2)c1 (stereo not given),2.2,-7.5,2.0,-6.7,-4.8,·,
O=C(NCCN1CCCCC1)c1ccc(Oc2cc(Cl)cc(Cl)c2)o1,-8.6,-5.0,4.2,-1.7,-1.2,·,
